The campaign covered roughly 2,300 compounds. About 1,000 (43%) were called active. The set was probably picked from earlier hits. Some of the results follow. Entries with a potency or affinity are not part of this list. Unmarked numbers belong to inactive results. No rule for the calls is given here.
Assay: modified counter assay using GFP fluorescence, PhoP regulon inhibitor project, dose response (AID 1985)
Conditions: S. Typhi, 4 h; series mostly up to 150 µM; inhibition: at the top concentration

Row | SMILES | inhibition [%]
1 | CCOC(=O)c1c(C)sc2c1N(C(C)=O)c1cc(Cl)ccc1S2 | -3.33
2 | CCCC1(c2ccccc2)NC(=O)N(CC(=O)Nc2ccccc2C(F)(F)F)C1=O (stereo not given) | 27.4
3 | O=C1C2C3C=CC(CC3)C2C(=O)N1/N=C/c1ccc(O)cc1 (stereo not given) | -1.35
4 | COc1ccc(CNc2nc3ccccc3n2C)c(O)c1 | 16.9
5 | CCN(CC)S(=O)(=O)c1ccc(/C(O)=C(\C#N)c2nc3ccccc3n2C)cc1 | -25.9
6 | Cn1c(-c2ccc(CN3CCCCC3)o2)nc2ccccc21 | -0.13
7 | CCN(CC)CCn1c(NCc2cc(OC)ccc2OC)nc2ccccc21 | -0.33
8 | CC1(C)N=C(N)NC(Nc2cccc(Br)c2)=N1 | -11.3
9 | Cc1cccc(NS(=O)(=O)c2ccc3c(c2)OCCO3)c1 | 1.22
10 | CCN(CC)CC#CC(C)OCOCC#CCOC (stereo not given) | -5.3
11 | CNc1ccc(SC#N)cc1 | 30.1
12 | O=C(CCn1cccc1)Nc1ccc(OC(F)(F)F)cc1 | -1.93
13 | NC1=NC2(CCCCC2)n2c(nc3ccccc32)N1 | -8.01
14 | COc1ccc(NC2=Nc3ccccc3CC2)cc1 | 11.2
15 | Cc1ccc(C(=O)NCC(=O)NCCc2ccc(S(N)(=O)=O)cc2)s1 | 10.8
16 | CCN1C(=O)N/C(=C/c2cc(C)n(Cc3ccccc3)c2C)C1=O | 30.9
17 | N=c1ccccn1CC(O)COc1ccccc1 (stereo not given) | -17.7
18 | Cc1c(Cl)cccc1NC(=O)C1CCN(S(C)(=O)=O)CC1 | -19.9
19 | Cc1ccc(N(C(=O)c2sc(C)nc2C)C(C(=O)NCc2ccco2)c2ccccc2)cc1 (stereo not given) | -2.74
20 | Fc1cccc(Cl)c1CSc1ccc(-c2ccco2)nn1 | -8.68
21 | Cc1cccc(OCC(=O)Nc2nonc2NC(=O)COc2cccc(C)c2)c1 | 18.1
22 | CC(=O)Nc1ccc(NC(=O)CSc2ccc(-c3ccco3)nn2)cc1 | -9.15
23 | Cc1ccc(C)c(NC(=O)CSc2nnc([C@@H](N)Cc3c[nH]c4ccccc34)o2)c1 | 22.6
24 | COc1ccccc1NC(=O)Cn1c(=O)n(CCc2c[nH]c3ccccc23)c(=O)c2cccnc21 | 2.09
25 | CC(C)CC(=O)N1CCN(C(=O)CCC2CCCC2)CC1 | 1.22

Row | SMILES | inhibition [%]
26 | CC(C)c1ccc(C2C(C#N)=C(N)Oc3c2oc(CO)cc3=O)cc1 (stereo not given) | 32.6
27 | CNS(=O)(=O)c1cc(OC)ccc1OC | -17.8
28 | C#CC[N+]1(CC#Cc2ccc(C#CC[N+]3(CC#C)CCOCC3)cc2)CCOCC1 | 36
29 | Nc1c(-c2ccccc2)sc2ccc3ccccc3[n+]12 | -6.95
30 | CCc1ccc(Nc2n[n+](-c3ccccc3)c(-c3c(Cl)cccc3Cl)s2)cc1 | 22.9
31 | COC(=O)CC1C(=O)NCCN1C(=O)CSc1nc2ccc([N+](=O)[O-])cc2s1 (stereo not given) | -5.58
32 | C(=N\Nc1nc2ccccc2[nH]1)/c1ccc2ncccc2c1 | 22.9
33 | O=C(O)COc1ccc(/C=C/c2nc3ccc([N+](=O)[O-])cc3s2)cc1 | 24.7
34 | O=C(N/N=C/c1cccnc1)c1ccc([N+](=O)[O-])cc1Cl | 20.2
35 | Cc1cccc(NC(=O)c2ccccc2Br)n1 | 7.12
36 | Cc1cc(=O)n2nc(N3CCCC(C(=O)NC4CCCCC4C)C3)sc2n1 (stereo not given) | -11
37 | COC(=O)c1ccc(Cn2cnc3ccccc3c2=O)cc1 | -24.3
38 | CCOC(=O)CSc1nc(-c2ccccc2)nc2ccccc12 | -13.8
39 | O=S(=O)(Nc1c(S(=O)(=O)c2ccccc2)c2nc3ccccc3nc2n1C1CCCCC1)c1ccccc1 | 10.3
40 | CCCCn1c(NS(=O)(=O)c2ccc(C)cc2)c(S(=O)(=O)c2ccccc2)c2nc3ccccc3nc21 | 16.6
41 | CCCCn1c(NCc2ccccc2NS(=O)(=O)c2ccc(C)cc2)nc2ccccc21 | 0.61
42 | Cc1cccc(S(=O)(=O)c2c(N)n(/N=C/c3ccccc3)c3nc4ccccc4nc23)c1 | -12
43 | N#CCCn1c2ccccc2c2nc3ccccc3nc21 | -14.3
44 | CCC(=O)N(Cc1cc2cc(OC)ccc2[nH]c1=O)c1ccc(C)cc1C | -1.85
45 | O=C(CCS(=O)(=O)c1ccccc1)Nc1ccc2c(c1)C(=O)NC2=O | -8.55
46 | Cc1ccc2nsnc2c1S(=O)(=O)NCc1ccc2c(c1)OCO2 | -19.2
47 | c1cncc(CSc2ccc(-c3cccs3)nn2)c1 | 21.3
48 | c1ccc2c(c1)CCN(c1nc3ccccc3n3cnnc13)C2 | -0.2
49 | COc1ccc2c(c1OC)C(=O)N(c1ccc(C)cc1)C2=O | -3.73
50 | Cc1cc(C(F)F)n2nc(C(=O)Nc3cc(C)on3)nc2n1 | -28.2

Row | SMILES | inhibition [%]
51 | Cc1[nH]nc2c1C(C1CC=CCC1)C(C#N)=C(N)O2 (stereo not given) | -24.6
52 | CC1(C)CC(=O)C2=C(C1)N(c1ccc(F)cc1)C(=O)CC2c1ccsc1 (stereo not given) | -3.27
53 | COc1ccc(-n2c3c(cc(C(=O)Nc4cccc(C)n4)c2=O)C(=O)CC(C)(C)C3)cc1 | 8.22
54 | CCc1ccc(NC2=NCCCS2)cc1 | 33.4
55 | CCCCN(C)C(=O)c1ccc(S(=O)(=O)N2CCOCC2)cc1 | -15
56 | CSc1ccc(NC(=O)C(C)N2CCN(C)CC2)cc1 (stereo not given) | 20.9
57 | Nc1nc(SCC(=O)Nc2ccc3c(c2)CCC3)n[nH]1 | 24.4
58 | Cc1cc(C)c2c(=O)[nH]c(SCC(=O)N3CCCCC3)nc2n1 | 12.4
59 | CC(C)c1c(O)nc(SCC(=O)N2CCOCC2)[nH]c1=O | 15.7
60 | CCCCC(=O)Nc1ccc2c(c1)C(=O)NC2=O | 3.13
61 | CCCC1(c2ccccc2)NC(=O)N(CC(=O)Nc2cc(S(=O)(=O)N3CCOCC3)ccc2Cl)C1=O (stereo not given) | -10.2
62 | CN1Cc2ccccc2N(CC(=O)NCc2ccccc2)C1=O | 17.8
63 | O=C(CC1(O)C(=O)Nc2ccc(Br)cc21)c1ccc2c(c1)OCO2 (stereo not given) | -18.1
64 | CCn1c(=N)n(CC(=O)c2ccc(OC)cc2)c2ccccc21 | 26
65 | CCOC(=O)CNC(=O)Cn1c(C)cc2ccccc2c1=O | -9.62
66 | O=C(CN(Cc1ccco1)C(=O)CNS(=O)(=O)c1ccc(Cl)cc1)NCc1ccc(F)cc1 | -0.77
67 | CCN1CCN(CC(=O)Nc2ccc(C)c(Br)c2)CC1 | 10.2
68 | CS(=O)(=O)N(CCc1ccccc1)CC(=O)Nc1ccc2c(c1)OCO2 | -15.3
69 | CCN(CC)CCn1nc(C)nc1-c1ccccc1O | 27.2
70 | Clc1ccc(Nc2nc(C3CC3)cs2)cc1 | 12
71 | Nc1nc(N2CCN(c3ccccn3)CC2)nc2ccccc12 | 1.19
72 | Cc1ccc(NC2=NCCCS2)cc1Cl | 38
73 | CCc1nc(SCC(=O)Nc2ccc(N(C)C)cc2)c2ccccc2n1 | -3.05
74 | c1ccc2oc(-c3ccc(Nc4nc(N5CCCCC5)nc(N5CCOCC5)n4)cc3)nc2c1 | -13.3
75 | C/C(=N\Nc1ccc(C)c(Cl)c1)c1cccnc1 | -11.4
